Inconclusive results are not listed. The source made the active and inactive calls. Calls come from the whole dose curve; as a rule, active = well fitted curve in the direction sought with a large enough effect; inconclusive = small, poorly fitted or top-dose-only effect, or another doubt; inactive = no such curve, though single readings can be large; an effect the other way counts as inactive or inconclusive.

A short description of test [1]: Cell Viability - LYMP2-011 (AID 969). Note: nearly all actives have a fitted effect of over 60% in size. Note: potency is the fitted concentration of half-maximal effect. The method, boiled down: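 Luminescent ATP read-out (CellTiter-Glo, 30 min RT) after 24 hr compound exposure at 37 C in human lymphoblastoid cells, 2500 cells/well. Decreasing ATP indicates cytotoxicity; AC50 from standard Hill fit.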
Test [2] can be described thus: Cell Viability - LYMP2-013 (AID 970). Note: nearly all actives have a fitted effect of over 55% in size. Note: potency is the fitted concentration of half-maximal effect. A digest of the protocol:
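CellTiter-Glo luminescence (cellular ATP) read after 30 min at RT. Cells: human lymphoblastoid line, 2500/well, 24 hr compound exposure at 37 C. Tetraoctylammonium bromide positive control; AC50 via standard Hill fit of qHTS titrations.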

A short description of test [3]: Cell Viability - LYMP2-015 (AID 971). Note: nearly all actives have a fitted effect of over 55% in size. Note: potency is the fitted concentration of half-maximal effect. A digest of the protocol:
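qHTS cytotoxicity: 2500 cells/well, 5 hr 37 C, compound 24 hr 37 C, CellTiter-Glo 30 min RT, luminescence. Loss of ATP = toxicity; AC50 via standard Hill fit.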

Test [4] in a line: Cell Viability - LYMP2-017 (AID 972). Note: nearly all actives have a fitted effect of over 55% in size. Note: potency is the fitted concentration of half-maximal effect. A digest of the protocol: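 Luminescent ATP read-out (CellTiter-Glo, 30 min RT) reports viable cell number. Cells: human lymphoblastoid line, 2500 per well, 5 hr preincubation, 24 hr compound exposure at 37 C. AC50 is derived from qHTS concentration-response data using the standard Hill model.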
A short description of test [5]: Cell Viability - LYMP2-019 (AID 973). Note: nearly all actives have a fitted effect of over 55% in size. Note: potency is the fitted concentration of half-maximal effect. The method, boiled down:
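qHTS, 1536-well; 2500 cells/well; 5 hr pre-incubation, 24 hr compound exposure, 37 C; CellTiter-Glo added, 30 min RT; luminescence read; AC50 via standard Hill equation.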

Test [6] in a line: Cell Viability - LYMP2-021 (AID 974). Note: potency is the fitted concentration of half-maximal effect. A digest of the protocol:
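ATP luminescence (CellTiter-Glo, 30 min RT) after 24 h compound exposure at 37 C; 2500 human lymphoblastoid cells/well, 5 h settle beforehand. Cytotoxicity = concentration-dependent ATP drop, AC50 by Hill fit.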

The nature of test [7]: Cell Viability - LYMP2-025 (AID 976). Note: potency is the fitted concentration of half-maximal effect. The method, boiled down:
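CellTiter-Glo luminescence (cellular ATP) after 24 h compound exposure at 37 C; LYMP2-025 human lymphoblastoid cells, 2500/well, complete medium. Tetraoctylammonium bromide positive control. AC50 by Hill equation fit of qHTS concentration-response.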

Test [8] is described as follows: Cell Viability - LYMP2-002 (AID 977). Note: potency is the fitted concentration of half-maximal effect. The method, boiled down:
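Human lymphoblastoid cells, 2500/well, complete medium; 5 h 37 C settle; compound 24 h 37 C; CellTiter-Glo, 30 min RT; luminescence. Decrease in ATP = cytotoxicity; AC50 via Hill equation.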

A short description of test [9]: Cell Viability - LYMP2-006 (AID 978). Note: nearly all actives have a fitted effect of over 60% in size. Note: potency is the fitted concentration of half-maximal effect. The method, boiled down: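 Potency values are Hill-fit AC50s for decreases in intracellular ATP (CellTiter-Glo luminescence). LYMP2-006 lymphoblastoid cells, 2500 per well, were exposed to compound in complete culture medium for 24 hr at 37 C.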
Test [10] is described as follows: Cell Viability - LYMP2-008 (AID 980). Note: nearly all actives have a fitted effect of over 60% in size. Note: potency is the fitted concentration of half-maximal effect. A digest of the protocol: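 Luminescent ATP read-out (CellTiter-Glo, 30 min RT) after 24 hr compound exposure at 37 C of human lymphoblastoid cells in complete medium. Decrease in ATP taken as cytotoxicity; AC50 derived by standard Hill fit of qHTS concentration-response data.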
Test [11] can be described thus: Cell Viability - LYMP2-010 (AID 981). Note: nearly all actives have a fitted effect of over 55% in size. Note: potency is the fitted concentration of half-maximal effect. The method, boiled down: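 qHTS cytotoxicity, 1536-well: 2500 cells/well, 5 hr settle, 24 hr compound at 37 C, CellTiter-Glo 30 min RT, luminescence read. Decrease in ATP = toxicity; AC50 via standard Hill equation. Positive control tetraoctylammonium bromide.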
The nature of test [12]: Cell Viability - LYMP2-012 (AID 982). Note: potency is the fitted concentration of half-maximal effect.
Test [13] can be described thus: Cell Viability - LYMP2-014 (AID 983). Note: nearly all actives have a fitted effect of over 50% in size. Note: potency is the fitted concentration of half-maximal effect. A digest of the protocol:
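2500 cells/well, 5 hr 37 C; cpd 24 hr 37 C, complete medium; CellTiter-Glo 30 min RT, luminescence; ATP loss = toxicity; AC50 via Hill eqn; tetraoctylammonium bromide positive control.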

Test [14] is described as follows: Cell Viability - LYMP2-016 (AID 984). Note: nearly all actives have a fitted effect of over 55% in size. Note: potency is the fitted concentration of half-maximal effect. The method, boiled down:
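Cytotoxicity was scored by luminescent ATP content (CellTiter-Glo) after 24 h compound exposure at 37 C of a human lymphoblastoid line at 2500 cells/well. Concentration-response data were fitted to the Hill equation for AC50.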

Test [15] is described as follows: Cell Viability - LYMP2-018 (AID 985). Note: nearly all actives have a fitted effect of over 50% in size. Note: potency is the fitted concentration of half-maximal effect. The method, boiled down: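 2500 cells/well; 5 hr 37 C; cmpd 24 hr 37 C, complete medium; CellTiter-Glo 30 min RT; luminescence. Tetraoctylammonium bromide positive control. AC50 via Hill fit.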
Test [16] can be described thus: Cell Viability - LYMP2-020 (AID 986). Note: nearly all actives have a fitted effect of over 55% in size. Note: potency is the fitted concentration of half-maximal effect. A digest of the protocol: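 qHTS, 2500 cells/well; 5 hr then 24 hr compound exposure, 37 C; CellTiter-Glo luminescence after 30 min RT; ATP decrease taken as cytotoxicity; AC50 via Hill equation; tetraoctylammonium bromide positive control.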
Test [17] in a line: Cell Viability - LYMP2-026 (AID 989). Note: nearly all actives have a fitted effect of over 50% in size. Note: potency is the fitted concentration of half-maximal effect. A digest of the protocol:
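qHTS cytotoxicity: 2500 cells/well, 5 hr 37 C, compound 24 hr 37 C, CellTiter-Glo 30 min RT, luminescence. Tetraoctylammonium bromide positive control. AC50 via standard Hill fit.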

Test [18] can be described thus: Cell Viability - LYMP1-002 - Assay at 24 hr (AID 993). Note: potency is the fitted concentration of half-maximal effect. A digest of the protocol:
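CellTiter-Glo luminescence (intracellular ATP) after 24 h compound exposure, 37 C, in LYMP1-002 human lymphoblastoid cells; decreased ATP taken as cytotoxicity. AC50 from standard Hill fit of concentration-response curves.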

The nature of test [19]: Cell Viability - LYMP1-002 - Assay at 40 hr (AID 994). Note: nearly all actives have a fitted effect of over 60% in size. Note: potency is the fitted concentration of half-maximal effect. A digest of the protocol:
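qHTS cytotoxicity; 2500 cells/well, 5 hr 37 C settle, compound 40 hr 37 C. CellTiter-Glo, 30 min RT, luminescence (ATP). Concentration-response, Hill fit → AC50. Pos. ctrl tetraoctylammonium bromide.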

Test [20] concerns the target Alpha-galactosidase A (Homo sapiens) (UniProt P06280). Kind of test: Counterscreen for Glucocerebrosidase Inhibitors: qHTS Assay for Human alpha-Galactosidase at pH 4.5 (AID 992). A digest of the protocol: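 Each compound is preincubated briefly with 2 nM enzyme before substrate addition (80 uM); plates then sit 20 min at ambient temperature, are quenched with 1M NaOH/1M glycine, and read fluorometrically.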

Alpha-galactosidase A (Homo sapiens), sequence (P06280 whole entry, looked up): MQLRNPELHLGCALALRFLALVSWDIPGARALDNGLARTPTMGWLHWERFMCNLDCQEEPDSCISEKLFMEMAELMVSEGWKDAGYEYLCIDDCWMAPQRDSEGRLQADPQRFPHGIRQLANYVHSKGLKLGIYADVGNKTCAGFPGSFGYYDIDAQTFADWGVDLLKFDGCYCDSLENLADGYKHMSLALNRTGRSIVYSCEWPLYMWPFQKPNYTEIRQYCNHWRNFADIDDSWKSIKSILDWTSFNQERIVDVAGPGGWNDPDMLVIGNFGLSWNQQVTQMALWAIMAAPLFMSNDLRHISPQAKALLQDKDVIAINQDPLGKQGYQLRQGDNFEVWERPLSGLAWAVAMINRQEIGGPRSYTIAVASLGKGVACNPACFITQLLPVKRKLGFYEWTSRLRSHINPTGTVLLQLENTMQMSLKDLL

Regarding `Cc1ccc(O)cc1`, the Potency result in test [1], in [2], in [3], in test [4], in test [5] and in [6] was “inactive” throughout. Also, the Potency result in [7], in [8], in test [9], in test [10], in test [11] and in test [12] was “inactive” each time. Moreover, the Potency entry in [13], in [14], in test [15], in test [16], in test [17] and in test [18] was “inactive” in each case. Also, in test [19], the Potency result was “inactive”.
Take `C1=CC2C3C=CC(C3)C2C1` (stereo unspecified): the Potency result in test [1], in [2], in test [3], in [4], in test [5] and in [6] was “inactive” throughout. The Potency result in test [7], in test [8], in test [9], in test [10], in test [11] and in [12] was “inactive” in each case. Besides, the Potency result in [13], in test [14], in [15], in test [16], in [17] and in test [18] was “inactive” in each case. In addition, in test [19], the Potency result was “inactive”.
`c1ccc2occc2c1`: the Potency result in test [1], in test [2], in test [3], in [4], in [5] and in [6] was “inactive” in each case. In addition, the Potency entry in [7], in [8], in test [9], in test [10], in test [11] and in test [12] was “inactive” in each case. Besides, the Potency result in test [13], in test [14], in test [15], in [16], in [17] and in [18] was “inactive” in each case. Besides, in test [19], the Potency result was “inactive”.
On to `Cc1cc(C(C)(C)C)c(O)c(C(C)(C)C)c1`, for which the Potency result in test [1], in [2], in test [3], in [4], in test [5] and in [6] was “inactive” each time. Besides, the Potency result in test [7], in test [8], in test [9], in test [10], in test [11] and in [12] was “inactive” throughout. For the same compound, the Potency result in test [13], in test [14], in test [15], in test [16], in test [17] and in test [18] was “inactive” in each case. The Potency entry in test [19] is “inactive”.
Turning to `COc1cc(C=O)ccc1O`, the Potency result in [1], in test [2], in test [3], in test [4], in test [5] and in [6] was “inactive” each time. The Potency result in test [7], in test [8], in [9], in test [10], in [11] and in [12] was “inactive” in each case. In addition, the Potency entry in [13], in [14], in test [15], in test [16], in test [17] and in [18] was “inactive” throughout. In addition, the Potency entry in test [19] is “inactive”.
Take `C[N+](C)(C)CCO`: the call in test [20] was inactive.
As for `CCCC(=O)c1cc(O)c(O)cc1O`, the Potency result in test [1], in test [2], in test [3], in test [5], in test [6] and in test [7] was “inactive” in each case. The Potency result in [8], in [9], in [10], in test [12], in test [13] and in [14] was “inactive” each time. The Potency entry in test [15], in test [16], in test [17], in [18] and in test [19] was “inactive” each time.
For the compound `Nc1c2ccccc2nc2ccccc12`, the Potency in test [1] is 12.6 µM (active); in test [2] it was 12.6 µM (active); in test [3] it was 10 µM (active); in [4], 15.8 µM (active); in test [5], 10 µM (active); in test [6], 12.6 µM (active). Besides, the Potency in [7] was 12.6 µM (active); in test [8] it was 7.94 µM (active); in test [9], 20 µM (active); in test [10], 12.6 µM (active); in [11], 12.6 µM (active); in test [12], 10 µM (active). Further, the Potency in test [13] is 10 µM (active); in [14] it was 10 µM (active); in test [15], 12.6 µM (active); in test [16], 10 µM (active); in test [17] it was 15.8 µM (active); in test [18] it was 20 µM (active). Moreover, the Potency in [19] was 12.6 µM (active).
Consider `CC(C)N(CCC(=O)c1ccc2ccccc2c1)Cc1ccccc1`, for which the compound was classed as inactive in test [20].
`Nc1cccc2c(N)cccc12`: the Potency result in test [1], in test [2], in test [3], in [4], in [5] and in [6] was “inactive” in each case. Moreover, the Potency entry in test [7], in [8], in test [9], in test [10], in test [11] and in [12] was “inactive” in each case. The Potency result in [13], in test [14], in test [15], in test [16], in [17] and in [18] was “inactive” each time. Moreover, the Potency result in [19] is “inactive”.
For `NC(N)=NCCCCN=C(N)N`, in test [20], the result was inactive.
Still for that read-out and setting: the result for `Brc1ccc([C@H]2CN3CCSC3=N2)cc1` reads “inactive”.
`Oc1ccccc1`: the Potency entry in test [1], in [2], in test [3], in [4], in [5] and in [6] was “inactive” throughout. For the same compound, the Potency entry in test [7], in test [8], in test [9], in [10], in test [11] and in [12] was “inactive” in each case. Moreover, the Potency entry in test [13], in [14], in [15], in test [16], in [17] and in test [18] was “inactive” throughout. For the same compound, in [19], the Potency result was “inactive”.
`Nc1ccc(O)cc1`: the Potency was 39.8 µM (active) in test [1]; 50.1 µM (active) in [2]; 31.6 µM (active) in [3]; 39.8 µM (active) in test [4]; 39.8 µM (active) in test [5]; 31.6 µM (active) in test [6]. The Potency was 39.8 µM (active) in [8]; 50.1 µM (active) in [9]; 39.8 µM (active) in test [10]; 25.1 µM (active) in [11]; 31.6 µM (active) in test [12]; 39.8 µM (active) in [13]. The Potency is 50.1 µM (active) in test [14]; 39.8 µM (active) in test [15]; 31.6 µM (active) in test [16]; 50.1 µM (active) in [17]; 39.8 µM (active) in [18]; 50.1 µM (active) in [19].

For the origin of these results see PubChem BioAssay (NCATS).
